# Inconclusive results are not listed. Activity calls are given as the source filed them. Unless noted, the call rests on the fitted dose curve; in most records, active means well fitted curve in the direction sought with a large enough effect; inconclusive means small, poorly fitted or top-dose-only effect, or another doubt; inactive means no such curve, though single readings can be large; an effect the other way counts as inactive or inconclusive.
# Tests used:
# [1] = tested on: Zika virus NS2B-NS3 protease (unlinked complex); assay: Primary screen GU Rhodamine qHTS for Zika virus inhibitors: Unlinked NS2B-NS3 protease assay (AID 1347159); further: on the % scale 0 is the no-effect control and ±100 the full control effect; nearly all actives have a fitted effect of over 60% in size
# Method in brief: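 Noncovalent NS2B hydrophilic domain/NS3 protease complex (25 nM final) in 10 mM Tris-HCl pH 8.0, 0.01% Tween 20, preincubated 15 min with compounds (up to 114 microM), then 1.5 microM Rhodamine110 substrate. Fluorescence change over 15 min fitted to 4-parameter Hill.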
# [2] = Primary qHTS for inhibitors of nuclear receptor binding SET domain protein 2 (NSD2) in an isogenic RCH-ACV NSD2 p.E1099K mutant (9B) (AID 1645876); further: nearly all actives have a fitted effect of over 70% in size; further: potency means the concentration at half of the fitted maximal effect
# [3] = tested on: CRL-7250; assay: Cytotoxic Profiling of Annotated Libraries Using Quantitative High-Throughput Screening (AID 1296008); conditions: Five cell lines viability, CellTiter-Glo ATP luminescence, 48-72 h; max response: stronger effect = lower value; further: nearly all actives have a fitted effect of over 60% in size; further: potency means the concentration at half of the fitted maximal effect; on max response: on the % scale 0 is the no-effect control and ±100 the full control effect
# Method in brief: (§1)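 Cells exposed to compounds for 48 or 72 hr at 37 degrees Celsius. Viability read as ATP-coupled luminescence with CellTiter-Glo after 10 min at room temperature.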
# [4] = tested on: KB-3-1; assay: as above; conditions: Five cell lines viability, CellTiter-Glo ATP luminescence, 48-72 h; max response: stronger effect = lower value
# Method in brief: as §1
# [5] = tested on: SKOV3; assay: Primary qHTS to identify gynecologic anti-cancer compounds using libraries of approved drugs and bioactive compounds (AID 1345084); conditions: Gynecologic cancer cell panel viability, ATPlite luminescence, 48 h; series mostly up to 57.5 µM; further: nearly all actives have a fitted effect of over 55% in size; further: potency means the concentration at half of the fitted maximal effect
# Method in brief: (§2)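 ATP-based viability (ATPlite), 1,000 cells/well, 16 h pre-incubation, 48 h compound at 37 C, 5% CO2, 15 min RT before read.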
# [6] = P-glycoprotein substrates identified in KB-8-5-11 adenocarcinoma cell line, qHTS therapeutic library screen (AID 1346987); further: nearly all actives have a fitted effect of over 65% in size; further: potency means the concentration at half of the fitted maximal effect
# Method in brief: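 KB-8-5-11, a colchicine-selected P-gp-overexpressing KB-3-1 subline, was grown without colchicine for the assay. Cells were seeded at 500 cells/well, dosed in concentration-response and incubated 72 h at 37 degree C, 5% CO2. Viability was read by CellTiter-Glo luminescence.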
# [7] = Primary qHTS for inhibitors of nuclear receptor binding SET domain protein 2 (NSD2) in an RCH-ACV wild type WT cells (2C) (AID 1645877); further: potency means the concentration at half of the fitted maximal effect; nearly all actives have a fitted effect of over 70% in size
# [8] = tested on: HEK293; assay: Cytotoxic Profiling of Annotated Libraries Using Quantitative High-Throughput Screening (AID 1296008); conditions: Five cell lines viability, CellTiter-Glo ATP luminescence, 48-72 h; max response: stronger effect = lower value; further: nearly all actives have a fitted effect of over 60% in size; further: potency means the concentration at half of the fitted maximal effect; on max response: on the % scale 0 is the no-effect control and ±100 the full control effect
# Method in brief: as §1
# [9] = tested on: HeLa; assay: Primary qHTS to identify gynecologic anti-cancer compounds using libraries of approved drugs and bioactive compounds (AID 1345084); conditions: Gynecologic cancer cell panel viability, ATPlite luminescence, 48 h; series mostly up to 57.5 µM; further: nearly all actives have a fitted effect of over 55% in size; further: potency means the concentration at half of the fitted maximal effect
# Method in brief: as §2
# [10] = molecular target: Cytochrome P450 2D6 (Homo sapiens) (UniProt P10635); assay: Cytochrome P450 family 2 subfamily D member 6 (CYP2D6) small molecule antagonists: luciferase biochemical (cell-free) qHTS assay (AID 1645840; active means well fitted curve in the direction sought with a large enough effect in the repeat runs; an effect the other way counts as inactive or inconclusive; further: nearly all actives have a fitted effect of over 55% in size; further: potency means the concentration at half of the fitted maximal effect; on activity change, negative = inhibition: on the % scale 0 is the no-effect control and ±100 the full control effect)
# Chain of Cytochrome P450 2D6 (Homo sapiens) (P10635 whole entry, looked up): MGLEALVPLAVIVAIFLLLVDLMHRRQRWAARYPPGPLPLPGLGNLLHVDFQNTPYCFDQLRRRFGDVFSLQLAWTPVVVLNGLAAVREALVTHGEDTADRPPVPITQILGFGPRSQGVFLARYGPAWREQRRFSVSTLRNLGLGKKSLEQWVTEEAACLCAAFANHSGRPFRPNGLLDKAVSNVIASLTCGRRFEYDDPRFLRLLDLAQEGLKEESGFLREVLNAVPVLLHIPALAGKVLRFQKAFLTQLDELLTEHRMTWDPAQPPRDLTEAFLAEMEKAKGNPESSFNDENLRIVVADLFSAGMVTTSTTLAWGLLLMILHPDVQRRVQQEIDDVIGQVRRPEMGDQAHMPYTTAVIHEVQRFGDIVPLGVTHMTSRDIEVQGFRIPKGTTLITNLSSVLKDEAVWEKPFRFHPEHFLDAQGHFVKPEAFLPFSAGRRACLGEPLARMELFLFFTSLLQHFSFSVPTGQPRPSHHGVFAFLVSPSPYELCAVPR
# Method in brief: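 P450-Glo luminescent screen: recombinant CYP2D6 enzyme–proluciferin substrate mix preincubated with compound 10 min at room temperature, then NADPH regeneration added for 1 h at room temperature. Detection reagent added for 20 min; luciferin light read as relative luminescence units.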
# [11] = molecular target: Catechol O-methyltransferase (Homo sapiens) (UniProt P21964); assay: Confirmatory Screen for Target Class Profiling of Small Molecule Inhibitors of Methyltransferases (AID 1745852); conditions: MTase-Glo luminescence, SAH detection, recombinant enzyme; measured here: COMT max response; stronger effect = lower value; on activity change, negative = inhibition: on the % scale 0 is the no-effect control and ±100 the full control effect
# Chain of Catechol O-methyltransferase (Homo sapiens) (P21964 whole entry, looked up): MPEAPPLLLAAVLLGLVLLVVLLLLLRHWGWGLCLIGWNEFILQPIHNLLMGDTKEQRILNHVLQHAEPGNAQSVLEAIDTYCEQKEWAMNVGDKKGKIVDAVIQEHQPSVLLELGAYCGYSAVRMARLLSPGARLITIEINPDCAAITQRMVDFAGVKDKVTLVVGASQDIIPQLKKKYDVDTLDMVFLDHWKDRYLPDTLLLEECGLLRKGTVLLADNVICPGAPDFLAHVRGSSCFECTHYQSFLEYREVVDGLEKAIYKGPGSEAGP
# [12] = molecular target: Guanidinoacetate N-methyltransferase (Homo sapiens) (UniProt Q14353); assay: as above; conditions: activity change, negative = inhibition: at 57.3 µM (top of the series) unless noted
# [13] = molecular target: Nicotinamide N-methyltransferase (Homo sapiens) (UniProt P40261); assay: as above; conditions: MTase-Glo luminescence, SAH detection, recombinant enzyme; measured here: NNMT max response; stronger effect = lower value
# Chain of Nicotinamide N-methyltransferase (Homo sapiens) (P40261 whole entry, looked up): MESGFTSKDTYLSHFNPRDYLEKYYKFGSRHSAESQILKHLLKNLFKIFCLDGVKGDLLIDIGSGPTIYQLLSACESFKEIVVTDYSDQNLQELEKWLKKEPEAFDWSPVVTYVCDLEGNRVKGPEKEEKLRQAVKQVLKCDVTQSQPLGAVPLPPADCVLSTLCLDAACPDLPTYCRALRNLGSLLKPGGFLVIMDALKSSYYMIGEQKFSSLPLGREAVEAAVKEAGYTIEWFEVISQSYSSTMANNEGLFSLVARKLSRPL
# [14] = molecular target: Phenylethanolamine N-methyltransferase (Homo sapiens) (UniProt P11086); assay: as above; conditions: MTase-Glo luminescence, SAH detection, recombinant enzyme; measured here: PNMT max response; stronger effect = lower value
# Chain of Phenylethanolamine N-methyltransferase (Homo sapiens) (P11086 whole entry, looked up): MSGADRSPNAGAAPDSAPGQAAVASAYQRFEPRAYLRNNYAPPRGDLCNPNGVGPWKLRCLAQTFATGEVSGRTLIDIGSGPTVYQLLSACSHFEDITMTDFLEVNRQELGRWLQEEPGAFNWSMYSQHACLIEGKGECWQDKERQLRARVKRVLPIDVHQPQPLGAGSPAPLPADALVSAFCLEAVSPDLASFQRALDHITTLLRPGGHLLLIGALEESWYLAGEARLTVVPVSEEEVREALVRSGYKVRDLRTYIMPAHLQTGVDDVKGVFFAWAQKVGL
# [15] = tested on: HACAT; assay: qHTS assay to identify novel small-molecules to repurpose for Merkel cell carcinoma treatment (AID 1296009); conditions: MCC and control cell lines, CellTiter-Glo viability, 72 h; at 44.8 µM (top of the series) unless noted; further: nearly all actives have a fitted effect of over 60% in size
# Method in brief: (§3)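 Cells were treated for 72 hr at 37 degree celsius with compounds in 8- or 11-point dose response. Viability was read by CellTiter-Glo luminescence, normalized to no-cell (cytotoxicity) and DMSO controls.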
# [16] = tested on: NIH3T3; assay: as above; conditions: MCC and control cell lines, CellTiter-Glo viability, 72 h; at 44.8 µM (top of the series) unless noted
# Method in brief: as §3
smiles,measurement,setting,value
COc1ccc(CCNCc2ccc(OC)c3ccccc23)cc1,Potency,[1],inactive
same,Potency,[2],14500 nM (active)
same,max response,[3],-2.06% (inactive)
same,max response,[4],-13.8% (inactive)
same,Potency,[5],inactive
COC1CC(OC2CCC3(C=O)C(CCC4C3CCC3(C)C(C5=CC(=O)OC5)CCC43O)C2)OC(C)C1O (stereo not given),Potency,[6],178 nM (active)
same,Potency,[2],79.6 nM (active)
same,Potency,[7],126 nM (active)
same,Potency,[8],112 nM (active)
same,Potency,[4],252 nM (active)
same,Potency,[9],224 nM (active)
same,Potency,[5],199 nM (active)
O=C1Nc2ccc3ncsc3c2/C1=C/c1cnc[nH]1,Potency,[6],1640 nM (active)
same,Potency,[1],inactive
same,Potency,[10],1690 nM (active)
same,Potency,[2],649 nM (active)
same,Potency,[7],578 nM (active)
same,activity,[11],-10.3%
same,"activity change, negative = inhibition",[12],-5.42%
same,activity,[13],-8.72%
same,activity,[14],-10%
same,Potency,[8],5170 nM (active)
same,Potency,[4],2310 nM (active)
CCC1CN2CCc3cc(OC)c(OC)cc3C2CC1CC1=NCCc2cc(O)c(OC)cc21 (stereo not given),Potency,[6],inactive
same,Potency,[1],inactive
same,Potency,[2],inactive
same,activity,[11],-74.9%
same,"activity change, negative = inhibition",[12],-9.58% [at 29.8 µM]
same,activity,[13],-6.53%
same,activity,[14],-6.3%
same,max response,[3],-0.358% (inactive)
same,outcome,[15],inactive [at 17.4 µM]
same,Potency,[9],inactive
same,Potency,[5],inactive
C[C@@H]1O[C@@H](O[C@H]2CC[C@@]3(C)C(CC[C@@H]4C3CC[C@]3(C)[C@@H](C5=CC(=O)OC5)CC[C@]43O)C2)[C@H](O)[C@H](O)[C@H]1O (stereo not given in full),Potency,[6],709 nM (active)
same,Potency,[2],200 nM (active)
same,Potency,[7],632 nM (active)
same,Potency,[8],632 nM (active)
same,Potency,[4],796 nM (active)
same,Potency,[9],2000 nM (active)
same,Potency,[5],2000 nM (active)
CO[C@H]1C[C@H](O[C@H]2CC[C@]3(CO)[C@H]4CC[C@]5(C)[C@@H](C6=CC(=O)OC6)CC[C@]5(O)[C@@H]4CC[C@]3(O)C2)O[C@H](C)[C@H]1O,Potency,[6],22.4 nM (active)
same,Potency,[1],inactive
same,Potency,[2],50.2 nM (active)
same,Potency,[7],79.6 nM (active)
same,Potency,[3],70.9 nM (active)
same,Potency,[4],224 nM (active)
same,Potency,[9],199 nM (active)
same,Potency,[5],158 nM (active)
CO[C@@H]1[C@@H](O)[C@@H](O[C@H]2CC[C@]3(C=O)C4CC[C@]5(C)[C@@H](C6=CC(=O)OC6)CC[C@]5(O)[C@@H]4CC[C@H]3C2)O[C@@H](C)[C@H]1O[C@@H]1O[C@H](CO[C@@H]2O[C@H](CO)[C@@H](O)[C@H](O)[C@H]2O)[C@@H](O)[C@H](O)[C@H]1O (stereo not given in full),Potency,[6],3480 nM (active)
same,Potency,[1],inactive
same,Potency,[2],2750 nM (active)
same,Potency,[7],3460 nM (active)
same,Potency,[3],2190 nM (active)
same,outcome,[16],inactive [at 9.27 µM]
CC(=O)NCCCOc1ccc(C(=O)N2CCC(N3C(=O)CCc4ccccc43)CC2)cc1,Potency,[6],inactive
same,Potency,[1],inactive
same,Potency,[10],inactive
same,max response,[3],0.176% (inactive)
same,max response,[4],5.83% (inactive)
same,Potency,[9],inactive
same,Potency,[5],inactive
C/C=C(\C)C(O)C(C)/C=C(C)/C=C/C/C(C)=C/Cc1nc(OC)c(OC)c(O[C@@H]2O[C@@H](C)[C@H](O)[C@@H](O)[C@H]2O)c1C (stereo not given in full),Potency,[6],inactive
same,Potency,[1],inactive
same,Potency,[2],3550 nM (active)
same,Potency,[7],3990 nM (active)
same,Potency,[3],796 nM (active)
same,outcome,[15],inactive [at 17.4 µM]
same,Potency,[5],3160 nM (active)
CN1CN(c2ccccc2)C2(CCN(CCCC(=O)c3ccc(F)cc3)CC2)C1=O,Potency,[1],inactive
same,Potency,[2],23000 nM (active)
same,Potency,[7],25800 nM (active)
same,Potency,[8],14600 nM (active)
same,max response,[4],-4.39% (inactive)
same,Potency,[5],inactive
